{"source": "PubChem BioAssay (EPA / NIEHS)", "note": "More than one record can exist for a structure, and the calls need not agree. Activity calls are given as the source filed them. The calls were made as follows: active = hit-call score of the fitted dose curve at least 0.9, where 1 is the maximum; inactive = score below 0.9."}
{"assay": "BSK_SAg_SRB: Viability Assessment in the BioMAP Diversity Plus: SAg Assay (AID 2283096);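 also: cells read one day after compound addition; hits may be either gain or loss of signal compared with DMSO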", "settings": "primary human HUVEC with PBMC", "method_in_brief": "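Human umbilical vein endothelial cells co-cultured with PBMC, read 24 h after compound dosing. Total protein measured by sulforhodamine B staining (0.1% SRB after 10% TCA fixation, absorbance 560 nm); bidirectional fit versus DMSO baseline.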"}
{"smiles": "NC(=S)Nc1ccccc1", "outcome": "inactive"}
{"smiles": "C=CC(=O)OCCCCCC(C)C", "outcome": "inactive"}
{"smiles": "CCC(C)(C)c1ccc(O)c(C(C)(C)CC)c1", "AC50": "14.6 µM (active)"}
{"smiles": "COC(=O)Cc1ccccc1", "outcome": "inactive"}
{"smiles": "CC(=O)OC(c1ccccc1)C(Cl)(Cl)Cl", "note": "(centres undefined)", "outcome": "inactive"}
{"smiles": "ClC1=C(Cl)[C@]2(Cl)[C@H]3[C@H]([C@H]4C=C[C@H]3C4)[C@@]1(Cl)C2(Cl)Cl", "AC50": "5.42 µM (active)"}
{"smiles": "CC1(C)Cc2cccc(O)c2O1", "outcome": "inactive"}
{"smiles": "COc1cc(-c2ccc(N)c(OC)c2)ccc1N", "outcome": "inactive"}
{"smiles": "C=C(C)C(=O)[O][Sn]([CH2]CCC)([CH2]CCC)[CH2]CCC", "AC50": "0.148 µM (active)"}
{"smiles": "CCOP(=S)(OCC)SCCS(=O)(=O)CC", "outcome": "inactive"}
{"smiles": "O=Cc1cccc(Oc2ccccc2)c1", "outcome": "inactive"}
{"smiles": "Nc1ncc([N+](=O)[O-])s1", "outcome": "inactive"}
{"smiles": "CCOP(=S)(OCC)Oc1nc(Cl)c(Cl)cc1Cl", "outcome": "inactive"}
{"smiles": "C[C@]12CCC(=O)C[C@@H]1CC[C@@H]1[C@@H]2CC[C@]2(C)[C@@H](O)CC[C@@H]12", "AC50": "25.7 µM (active)"}
{"smiles": "CCSC(C)CC1CC(=O)C(C(CC)=NOC/C=C/Cl)=C(O)C1", "note": "(centres undefined)", "outcome": "inactive"}
{"smiles": "COC(=O)c1sccc1S(=O)(=O)NC(=O)Nc1nc(C)nc(OC)n1", "outcome": "inactive"}
{"smiles": "COP(=S)(OC)Oc1cc(Cl)c(Cl)cc1Cl", "outcome": "inactive"}
{"smiles": "O=C(O)C(F)(F)C(F)(F)C(F)(F)C(F)(F)C(F)(F)C(F)(F)F", "outcome": "inactive"}
{"smiles": "CCCCC(CC)CO[N+](=O)[O-]", "note": "(centres undefined)", "outcome": "inactive"}
{"smiles": "COC[C@H](C)N(C(=O)CCl)c1c(C)csc1C", "outcome": "inactive"}
{"smiles": "CN(C)N=O", "outcome": "inactive"}
{"smiles": "C(=NC1CCCCC1)=NC1CCCCC1", "AC50": "30 µM (active)"}
{"smiles": "O=C(O)C(F)(F)C(F)(F)C(F)(F)C(F)(F)C(F)(F)C(F)(F)C(F)(F)C(F)(F)C(F)(F)C(F)(F)F", "AC50": "29.4 µM (active)", "outcome": "inactive"}
{"smiles": "O=c1[nH]c(=O)[nH]c(=O)[nH]1", "outcome": "inactive"}
{"smiles": "O=C(O)CCC(F)(C(F)(F)F)C(F)(F)F", "outcome": "inactive"}
{"smiles": "CC(C)(OO)c1ccccc1", "outcome": "inactive"}
{"smiles": "O=C(O)C(Cl)(Cl)Cl", "outcome": "inactive"}
{"smiles": "Cc1ccccc1N", "outcome": "inactive"}
{"smiles": "NC(=O)O", "outcome": "inactive"}
{"smiles": "C[C@@H]1C[C@@H]([C@H](O)CC2CC(=O)NC(=O)C2)C(=O)[C@@H](C)C1", "AC50": "7.07 µM (active)"}
{"smiles": "ClCC(Cl)CCl", "outcome": "inactive"}
{"smiles": "CC(=O)C(Cl)C(=O)N(C)C", "note": "(centres undefined)", "outcome": "inactive"}
{"smiles": "CC(C)c1ccc(CO)cc1", "outcome": "inactive"}
{"smiles": "COc1cc(OC)nc(NC(=O)NS(=O)(=O)c2ncccc2C(=O)N(C)C)n1", "outcome": "inactive"}
{"smiles": "O=[N+]([O-])c1ccc2c3c(cccc13)CC2", "outcome": "inactive"}
{"smiles": "O=C(OC1CCCCC1)c1ccccc1C(=O)OC1CCCCC1", "AC50": "20.9 µM (active)"}
{"smiles": "CC(C)CCCCCCOC(=O)c1ccccc1C(=O)OCCCCCCC(C)C", "AC50": "0.206 µM (active)"}
{"smiles": "Oc1c(I)cc(I)cc1I", "AC50": "20 µM (active)"}
